The list is not random: actives were taken first. Their share in the collection is about 22%.
CYP2C9 inhib: inhibitors of human CYP2C9; P11712; CYP2C9 Supersomes, luciferin-H conversion, luminescence; inhibition, % at 5 µM; 96,000 compounds, 20% hits;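 active = blocking of liver enzyme CYP2C9 beyond about 50% at 5 µM, limit read from the data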
CYP2C19 inhib: blocks human cytochrome P450 2C19; CYP2C19 Supersomes, luciferin-H EGE luminescence, 30 min; 96,000 compounds, 21% hits; P33261; inhibition, % at 5 µM;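 active = CYP2C19 inhibition above a set limit at 5 µM in the primary screen, cut at about 50% in these data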
Target sequence (P33261 whole entry, looked up): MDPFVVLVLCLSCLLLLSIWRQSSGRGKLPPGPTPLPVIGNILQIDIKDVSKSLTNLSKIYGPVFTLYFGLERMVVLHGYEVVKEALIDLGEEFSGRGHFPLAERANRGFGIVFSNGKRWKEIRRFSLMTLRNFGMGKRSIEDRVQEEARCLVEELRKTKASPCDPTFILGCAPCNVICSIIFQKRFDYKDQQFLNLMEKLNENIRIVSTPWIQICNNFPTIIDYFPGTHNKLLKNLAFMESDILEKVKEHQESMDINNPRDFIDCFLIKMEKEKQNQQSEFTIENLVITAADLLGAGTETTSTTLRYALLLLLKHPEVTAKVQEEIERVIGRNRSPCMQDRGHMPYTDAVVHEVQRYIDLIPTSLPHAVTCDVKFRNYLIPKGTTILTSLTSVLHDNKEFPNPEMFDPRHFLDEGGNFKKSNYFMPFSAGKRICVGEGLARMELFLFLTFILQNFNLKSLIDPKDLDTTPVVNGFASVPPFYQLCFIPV
CYP2C9 activ: CYP2C9 (human) activation | P11712 | recombinant CYP2C9, luciferin-H conversion, luminescence; stronger effect = higher value; factor 1 = untreated enzyme, 0 = blocked | activation factor at 5 µM | 96,000 compounds, 1.4% hits;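 active = activation factor of 2 or more for CYP2C9 at a 5 µM dose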
CYP2C19 act: activators of human cytochrome P450 2C19; P33261; recombinant CYP2C19, luciferin-H EGE luminescence; stronger effect = higher value; 0 = fully inhibited enzyme, 1 = untreated enzyme; activation factor at 5 µM; 96,000 tested, under 10 active; AID 1025;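 active = activation factor of at least 2 at 5 µM in the primary screen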
Measles CPE: protection of cells from measles virus. Measles virus-infected cells, CPE protection, absorbance. protection (pct of control), % at 4 µM. 140,000 compounds, 1.5% hits. AID 841; in the data active = protection mostly above about 24%, no sharp cut-off; inactive = mostly below about 26%
Numbers stand for hits; i = inactive; nt = no result given.

SMILES	CYP2C9 inhib	CYP2C19 inhib	CYP2C9 activ	CYP2C19 act	Measles CPE
CCCCN(C(=O)NC(=O)Nc1ccccc1OCC)S(C)(=O)=O	79	54	i	i	i
CCOC(=O)c1c(C)c(C)n(Cc2cccc(OC)c2OC)c1C	nt	nt	nt	nt	i
CCOC(=O)CSc1nnc(Cn2c(=O)sc3ccccc32)n1C	i	i	i	i	i
CC1CCC2(CC1)NC(=O)c1ccccc1O2 (configuration not stated)	i	93	i	i	i
CCCCCCn1c(=O)c(-c2nc3ccccc3c(=O)[nH]2)c(O)c2ccccc21	i	i	i	i	nt
Cc1cc(NC(=O)CSc2nnnn2C)n(-c2ccccc2)n1	i	i	i	i	i
Cn1cccc1CNC1CCCC1	i	i	i	i	i
CC(=O)C(C)Oc1ccc2c3c(c(=O)oc2c1)CCCC3 (configuration not stated)	i	i	i	i	i
COc1ccc(CCNC(=O)Cc2ccc(OCc3ccccc3)c(OC)c2[N+](=O)[O-])cc1OCc1ccccc1	90	74	i	i	i
Cc1ccc(S(=O)(=O)N(CC(=O)N/N=C/c2ccco2)c2cc(Cl)cc(Cl)c2)cc1	nt	nt	nt	nt	i
O=P(COCCO)(c1ccccc1)c1ccccc1	i	i	i	i	i
O=C(CCC(=O)OCc1ccc(C(=O)Oc2ccccc2)cc1)Nc1cccc2ccccc12	i	i	i	i	79
O=C(CSc1nnnn1C1CCCCC1)NCc1cccc(C(=O)O)c1	i	i	i	i	i
CCOc1ccc(C(=O)C2CCN(CC(=O)Nc3ccccc3N3CCOCC3)CC2)cc1	96.3	99.1	i	i	i
Cc1c(S(=O)(=O)Nc2cccc(Cl)c2)c(=O)n(C)c(=O)n1C	i	50.9	i	i	i
N#CC(c1cccc(Cl)c1)c1ccc2c(C(F)(F)F)cc(C(F)(F)F)nc2n1 (configuration not stated)	78	i	i	i	i
N#Cc1cc(Oc2ccc(Cl)cc2)c(N2CCOCC2)cc1C#N	nt	nt	nt	nt	i
O=C1CN(C(=O)C2CCCC2)CCN1	nt	nt	nt	nt	i
O=C(c1ccco1)N1CCN(C(c2ccccc2Cl)c2nnnn2Cc2cccs2)CC1 (configuration not stated)	92	89	i	i	i
O=C(CN1C(=O)CCS(=O)(=O)c2ccccc21)Nc1cccc(Cl)c1	nt	nt	nt	nt	i
COc1ccccc1NC(=O)Cc1noc(CN(C)Cc2cccs2)n1	i	78	i	i	i
CC1Oc2ccccc2C=C1/C=N/NC(=O)c1ccccc1O (configuration not stated)	nt	nt	nt	nt	i
O=C(COC(=O)c1ccccc1NS(=O)(=O)c1cccs1)NCC12CC3CC(CC(C3)C1)C2	nt	nt	nt	nt	i
O=S1(=O)c2ccccc2N=NN1Cc1ccc(Cl)cc1	68	83	i	i	i
COc1ccc(C2Sc3nncn3N2Cc2ccc(C#N)cc2)cc1 (configuration not stated)	i	i	i	i	i
SMILES	CYP2C9 inhib	CYP2C19 inhib	CYP2C9 activ	CYP2C19 act	Measles CPE
CCOc1cc(C(=S)N2CCOCC2)ccc1OS(=O)(=O)c1ccccc1	nt	nt	nt	nt	i
N#Cc1c(-c2cccs2)cc(C2CC2)nc1SCC(N)=O	i	59	i	i	i
CCOC(=O)Cn1c(=O)c2c(nc(N3CCCCC3)n2C)n(C)c1=O	55	i	i	i	i
CCOC(=O)C1(C)NC(c2ccc(OC)cc2OC)C2C(=O)N(c3cccc(OC)c3)C(=O)C21 (configuration not stated)	83.1	80.4	i	i	i
O=C(N[C@@H](Cc1ccccc1)C(=O)O)c1cccnc1	i	i	i	i	i
Cc1ccc(NC(NC(=O)c2cccnc2)C(Cl)(Cl)Cl)cc1 (configuration not stated)	nt	nt	nt	nt	i
COc1ccccc1C1CC(c2c(-c3ccccc3)c3cc(Cl)ccc3[nH]c2=O)=NN1S(C)(=O)=O (configuration not stated)	59.5	i	i	i	i
CCN(Cc1ccccc1)C(=O)CCCOc1ccccc1	i	73.4	i	i	i
Cc1cc(C(=O)NCc2ccccc2)no1	i	i	i	i	i
CCCN(CC1CC1)S(=O)(=O)c1ccc(S(N)(=O)=O)cc1	i	65.6	i	i	i
CCOC(=O)CNC(=O)CSc1nc2cccnc2n1Cc1ccccc1	i	79.7	i	i	i
Cc1ccc(-c2cc(C(=O)N/N=C/c3c(C)nn(C)c3C)c3ccccc3n2)cc1C	96.9	81.0	i	i	i
COc1ccccc1NC(=O)Cn1c(=O)oc2ccccc21	i	i	i	i	i
COc1ccc(Nc2nc(-c3sc(NC(C)=O)nc3C)cs2)cc1	81	82	i	i	i
CCC(C)/C(C)=N/NC(=O)c1cn(-c2ccccc2)nc1-c1ccccc1 (configuration not stated)	nt	nt	nt	nt	i
N#CC1=C(N)C2=C(N3CCCCC3)CCCC2C1(C#N)C#N (configuration not stated)	50.7	i	i	i	i
Cc1cc(SCC(=O)c2cccs2)nc2c(C)cccc12	i	i	i	i	i
COc1cc(NC(=O)Cn2nnc(-c3ccccc3N)n2)cc(OC)c1	54	i	i	i	i
Cc1cc(N/C=C\c2nnnn2-c2ccccc2)no1	nt	nt	nt	nt	i
COc1ccc(/C=N/Nc2ccccc2)cc1Cn1nc(C)c([N+](=O)[O-])c1C	50.2	72.5	i	i	i
Cc1cccc(NC(=O)NC(C)C(c2cccs2)N2CCOCC2)c1 (configuration not stated)	i	83	i	i	i
O=C(COC(=O)c1ccccc1Oc1ccccc1)NCc1ccco1	56.3	i	i	i	i
COC(=O)c1ccc(C(=O)OC)c(NC(=O)CN(C)Cc2cccc(Cl)c2Cl)c1	nt	nt	nt	nt	i
COc1cc(C2NC(=S)NC(O)(C(F)(F)F)C2C(=O)c2cccs2)cc(OC)c1O (configuration not stated)	nt	nt	nt	nt	32
COC(=O)C(Sc1nc(C)cc(C)c1C#N)c1ccccc1 (configuration not stated)	i	53.9	i	i	i
SMILES	CYP2C9 inhib	CYP2C19 inhib	CYP2C9 activ	CYP2C19 act	Measles CPE
c1ccc2c(c1)[nH]c1c(NCC3CCCO3)ncnc12 (configuration not stated)	54.2	i	i	i	i
Cn1c(/C(C#N)=C/C2CC=CCC2)nc2ccccc21 (configuration not stated)	i	58	i	i	i
CCOc1ccc(/C(O)=C2/C(=O)C(=O)N(CCOCCO)C2c2ccccc2)cc1 (configuration not stated)	i	i	i	i	i
Cc1nc(NC(=O)c2ccc(Br)o2)sc1C	i	i	i	i	i
COc1cccc(OCCNc2cc(N3CCCCC3)ccc2[N+](=O)[O-])c1	70	i	i	i	i
COc1ccc(CC(=O)N2CCN(c3ccccn3)CC2)cc1OC	i	51.9	i	i	i
Cn1c(=O)c2c(nc(CN3CCOCC3)n2CCc2ccccc2)n(C)c1=O	i	i	i	i	i
Cc1ccc(S(=O)(=O)CC(=O)c2ccccc2)cc1	i	i	2.9	i	i
CCOCCCNC(=S)NCCNc1nc2ccc(C)cc2cc1C#N	nt	nt	nt	nt	55
O=C(c1ccc(CS(=O)(=O)c2ccc(Br)cc2)o1)N1CCN(c2ccccn2)CC1	69	i	i	i	i
